In PubChem BioAssay AID504882 (Broad Institute, 2011):
Among all 1,200 compounds or so, about 290 (24%) were called active. About 9% were inconclusive and are not listed. The rule behind the calls is not given here. A selection follows. Where a call stands in place of a potency, no number is given. Potency and affinity values are given separately.

Experiment: cytotoxicity in EBV lymphoblastoid cells, dose response, cytotoxicity control, cell-based, plate reader, cherry-picks, set 2 (AID 504882)
Conditions: EBV lymphoblastoid cells (LCL) viability; series mostly up to 19.5 µM

Row | SMILES | outcome
1 | O=C(N/N=C(/CC(=O)c1cccs1)C(F)(F)F)c1ccc(O)cc1 | inactive
2 | CCC(C)[C@H](NC(=O)NCc1cccnc1)C(=O)OC (some centres undefined) | inactive
3 | Cc1cccc(C)c1NC(=O)CN(C)C(=O)c1ccc(-c2cccc(C(F)(F)F)c2)o1 | inactive
4 | O=C(CN1C(=O)c2ccccc2S1(=O)=O)c1ccc(F)c(F)c1 | inactive
5 | COc1ccc(-n2c(SCC(=O)Nc3ccc4c(c3)OCO4)nc3c(c2=O)SCC3)cc1 | inactive
6 | Cc1ccnc(NC(=O)CCC(=O)c2cccs2)c1 | inactive
7 | COc1ccc(C(=O)Nn2c(SCC(=O)NC3CCCCC3)nc3ccccc3c2=O)cc1 | inactive
8 | NC(=O)CC(NC(=O)c1ccccc1)c1ccc(NC2CCN(Cc3ccccc3)CC2)c([N+](=O)[O-])c1 (centres undefined) | inactive
9 | Cc1cccc(Cn2cc(SCC(=O)Nc3nccs3)c3ccccc32)c1 | inactive
10 | COC(=O)c1c(O)ccc(Oc2ccccc2)c1C(=O)OC | inactive
11 | COc1ccc2oc(C(=O)NCCc3ccccc3)c(C)c2c1 | inactive
12 | COc1ccc(-n2c(SCC(=O)Nc3cc(C)on3)nc3c(c2=O)SCC3)cc1 | inactive
13 | Cc1ccc(-n2ccc(=O)c(C(=O)Nc3ccc(S(=O)(=O)N4CCOCC4)cc3)n2)cc1 | inactive
14 | O=C1c2ccccc2C(Nc2cccnc2)N1Cc1ccccc1 (centres undefined) | inactive
15 | COc1cc(C(=S)N2CCOCC2)cc(OC)c1OC(=O)c1ccc(F)cc1 | inactive
16 | COc1cc(/C=N/NC(=O)c2cccc(S(=O)(=O)N3CCOCC3)c2)cc(OC)c1O | inactive
17 | O=C(NOCc1ccccc1)c1ccc(Cl)cc1Cl | inactive
18 | C[C@H]1C[C@H]2[C@@H]3CCC4=CC(=O)C=C[C@]4(C)[C@@]3(F)[C@@H](O)C[C@]2(C)[C@@]1(O)C(=O)CO | inactive
19 | CC1CCC(NC(=O)CC2Oc3ccccc3NC2=O)CC1 (centres undefined) | inactive
20 | O=C1CN(C(=O)c2ccc(F)c(S(=O)(=O)N3CCOCC3)c2)c2ccccc2N1 | inactive
21 | CC(C)c1nnc(NC(=O)c2ccc(N3C(=O)CCC3=O)cc2)s1 | inactive
22 | COc1cc2c(cc1OC)-c1cc(Nc3ccc4c(c3)OCCO4)nc(=O)n1CC2 | inactive
23 | COc1ccccc1C=NN=Cc1ccccc1O | inactive

Row | SMILES | outcome
24 | CCCC(=O)NCCCc1nc2ccccc2[nH]1 | inactive
25 | COc1cccc(C(=O)Nc2nc3ccccc3[nH]2)c1 | inactive
26 | CCc1ccc(-c2nnn(CCC(=O)OC)n2)cc1 | inactive
27 | COc1cccc(C(=O)CC(=O)C(=O)Nc2ccc(C)cc2Cl)c1 | inactive
28 | CCc1ccc(/C=C/C(=O)C2C(=O)c3ccccc3C2=O)cc1 | inactive
29 | O=C(OCc1ccccc1F)c1cc2ccccc2cc1O | inactive
30 | CCS(=O)(=O)c1nnnn1-c1ccccc1S(C)(=O)=O | inactive
31 | C[C@H](NC(=O)N1CCn2c1nc1ccccc12)C(=O)NCC1CCCO1 (some centres undefined) | inactive
32 | CCOC(=O)c1ccc(NC(=S)N2CCSC2c2ccc(OC)cc2)cc1 (centres undefined) | inactive
33 | COC(=O)c1[nH]c2cccc(C)c2c1NC(=O)CN1CCCc2ccccc21 | inactive
34 | CC(C)(C)c1nc2c(s1)CCc1onc(-c3ccc(Br)cc3)c1-2 | inactive
35 | Cc1nc2sc(C(N)=O)c(N)c2c2c1CCCC2 | inactive
36 | O=C(Nc1ccc(Cl)cc1)c1ccco1 | inactive
37 | O=C(Nc1ccc2c(c1)nc1n2CCSC1)c1ccco1 | inactive
38 | CCOC(=O)C1=C(O)/C(=C/c2ccc(CNC(=O)C(=O)Nc3ccc(C)cc3)o2)N=C1C | inactive
39 | Nc1cc(=O)[nH]c(SCCSc2cc(Cl)ccc2Cl)n1 | inactive
40 | CC(C)(C)c1cc(C(=O)NNC(=O)Nc2cccc(Cl)c2)n(Cc2ccccc2)n1 | inactive
41 | CC(=O)O[C@]1(C(C)=O)CC[C@H]2[C@@H]3C=C(C)C4=CC(=O)CC[C@@H]4[C@H]3CC[C@@]21C | inactive
42 | O=C(O)c1ccccc1Nc1cccc(OCc2ccc3ccccc3n2)c1 | inactive
43 | c1ccc2c3c([nH]c2c1)C(C1CCCCC1)N(Cc1ncc[nH]1)CC3 (centres undefined) | inactive
44 | O=C1c2ccccc2C(Nc2ccc(Cl)cc2)N1CCN1CCOCC1 (centres undefined) | inactive
45 | Brc1ccc(-c2csc(N3CCCCCC3)n2)cc1 | inactive
46 | COc1cc(/C=C2\SC(=S)N(NC(=O)c3ccncc3)C2=O)ccc1O | inactive

Row | SMILES | outcome
47 | CCc1nnc(NC(=O)c2cc(S(=O)(=O)N3CCN(CC)CC3)ccc2Cl)s1 | inactive
48 | COc1cc2c(=O)n(CC3CCCO3)c(=O)n(CC(=O)Nc3cccc(Cl)c3)c2cc1OC (centres undefined) | inactive
49 | COc1ccc(NC(=O)N(CCN2CCCC2)Cc2cc3cc(OC)c(OC)cc3[nH]c2=O)cc1 | inactive
50 | Cc1cccc(C)c1NC(=O)CN(C)CC(=O)Nc1ccccc1Oc1ccccc1 | inactive
51 | Cc1ccc(C(=O)Nc2ccc3ncccc3c2)cc1 | inactive
52 | O=C(O)c1c2c(nc3ccccc13)/C(=C/c1ccc(O)cc1)CC2 | inactive
53 | CSc1nc(C)cc(C)c1C#N | inactive
54 | CC1(C)CN(Cc2ccccc2)C(=O)[C@H]1CC(=O)Nc1ccccc1 | inactive
55 | O=C(Cc1cccc2ccccc12)Nc1ccc(-c2cc3ccccc3oc2=O)cc1 | inactive
56 | NC(=O)c1sc2nccc(Nc3ccccc3)c2c1N | inactive
57 | CCCCCC(=O)N1CCN(c2ccc(C(C)=O)cc2F)CC1 | inactive
58 | COc1ccc(C(c2c(C)n(C)n(-c3ccccc3)c2=O)c2c(C)n(C)n(-c3ccccc3)c2=O)c(OC)c1OC | inactive
59 | CC(C)C(=O)Nc1ccc(C(=O)N/N=C/c2cc(Br)cc(Br)c2O)cc1 | inactive
60 | CCSc1nc2ccc(OC)cc2cc1C#N | inactive
61 | COc1ccccc1C(=O)Nc1c[nH]c(=O)[nH]c1=O | inactive
62 | CN1OC[C@@H]2CN[C@H](c3ccc(-c4cc5ccccc5o4)cc3)C[C@@H]21 | inactive
63 | O=C(O)CN1C(=O)/C(=C\c2ccccc2OCc2ccc(Cl)cc2Cl)SC1=S | inactive
64 | COc1cc(/C=N/NC(=S)Nc2cccc(C(=O)O)c2)ccc1O | inactive
65 | S=C(N/N=C/c1ccc2ncccc2c1)Nc1cccnc1 | inactive
66 | OCCN(CCO)CC(O)COCCC12CC3CC(CC(C3)C1)C2 (centres undefined) | inactive
67 | O=C(Nc1cnc2ccccn2c1=O)c1ccc(Cl)cc1Cl | inactive
68 | O=C(O)c1ccc(C=NN=C2c3ccccc3-c3ccccc32)cc1 | inactive
69 | CC(=O)c1ccc(N2CCN(c3ccnc4cc(Cl)ccc34)CC2)cc1 | inactive
